# Source: the supplement of paper PMC10849652
# About 8,800 targets were measured; listed, in parts, are those with a hit and a random draw of the rest. About 0.5% of all pairs of compound and target were hits. Unmarked numbers belong to inactive results.
# Compound: CN1CCC(CNc2ccc3ncc(-c4cccc(OC(F)(F)F)c4)n3n2)CC1
# Assay: log2 fold change, soluble protein after heating vs DMSO (PISA); higher = thermal stabilisation; K562 lysate, 10 uM; active = over 0.2 and 3.5 SD of the protein, either way, in both replicates (recomputed)
# In short: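 K562 pellets were dounce-homogenised in PBS pH 7.4 with 1 mM MgCl2, and the crude extract at 1 mg/mL protein was treated with 10 μM compound for 30 min. Aliquots were heated for 3 min across 48°C-58°C, pooled, and brought to 0.5% NP-40 at 4°C; soluble protein was the supernatant after 21,000xg for 90 min. Soluble protein was quantified by TMTpro 16plex LC-MS/MS with channel sums equalised, and reported as log2 fold change in thermal stability against DMSO controls, with values from duplicates.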
# Chain of UniProt Q96DH6 (Q96DH6 whole entry, looked up): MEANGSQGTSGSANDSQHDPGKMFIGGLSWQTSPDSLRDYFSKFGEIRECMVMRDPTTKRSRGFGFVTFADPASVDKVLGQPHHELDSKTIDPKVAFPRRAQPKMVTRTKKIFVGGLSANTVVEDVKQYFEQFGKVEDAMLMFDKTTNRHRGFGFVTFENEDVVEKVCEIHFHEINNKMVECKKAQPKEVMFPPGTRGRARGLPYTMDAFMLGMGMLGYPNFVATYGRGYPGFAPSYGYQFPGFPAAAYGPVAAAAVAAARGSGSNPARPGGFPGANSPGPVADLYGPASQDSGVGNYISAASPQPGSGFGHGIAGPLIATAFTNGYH
# Chain of UniProt Q8TDX7 (Q8TDX7 whole entry, looked up): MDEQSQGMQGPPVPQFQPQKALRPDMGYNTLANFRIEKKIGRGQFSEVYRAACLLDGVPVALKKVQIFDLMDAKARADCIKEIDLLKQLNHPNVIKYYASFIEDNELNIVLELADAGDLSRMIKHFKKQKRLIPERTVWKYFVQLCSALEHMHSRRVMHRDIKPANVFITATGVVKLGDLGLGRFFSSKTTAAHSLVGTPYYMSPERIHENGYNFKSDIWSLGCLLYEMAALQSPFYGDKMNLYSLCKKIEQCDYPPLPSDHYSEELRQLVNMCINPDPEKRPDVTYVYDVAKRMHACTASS
# Chain of UniProt Q8WUM0 (Q8WUM0 whole entry, looked up): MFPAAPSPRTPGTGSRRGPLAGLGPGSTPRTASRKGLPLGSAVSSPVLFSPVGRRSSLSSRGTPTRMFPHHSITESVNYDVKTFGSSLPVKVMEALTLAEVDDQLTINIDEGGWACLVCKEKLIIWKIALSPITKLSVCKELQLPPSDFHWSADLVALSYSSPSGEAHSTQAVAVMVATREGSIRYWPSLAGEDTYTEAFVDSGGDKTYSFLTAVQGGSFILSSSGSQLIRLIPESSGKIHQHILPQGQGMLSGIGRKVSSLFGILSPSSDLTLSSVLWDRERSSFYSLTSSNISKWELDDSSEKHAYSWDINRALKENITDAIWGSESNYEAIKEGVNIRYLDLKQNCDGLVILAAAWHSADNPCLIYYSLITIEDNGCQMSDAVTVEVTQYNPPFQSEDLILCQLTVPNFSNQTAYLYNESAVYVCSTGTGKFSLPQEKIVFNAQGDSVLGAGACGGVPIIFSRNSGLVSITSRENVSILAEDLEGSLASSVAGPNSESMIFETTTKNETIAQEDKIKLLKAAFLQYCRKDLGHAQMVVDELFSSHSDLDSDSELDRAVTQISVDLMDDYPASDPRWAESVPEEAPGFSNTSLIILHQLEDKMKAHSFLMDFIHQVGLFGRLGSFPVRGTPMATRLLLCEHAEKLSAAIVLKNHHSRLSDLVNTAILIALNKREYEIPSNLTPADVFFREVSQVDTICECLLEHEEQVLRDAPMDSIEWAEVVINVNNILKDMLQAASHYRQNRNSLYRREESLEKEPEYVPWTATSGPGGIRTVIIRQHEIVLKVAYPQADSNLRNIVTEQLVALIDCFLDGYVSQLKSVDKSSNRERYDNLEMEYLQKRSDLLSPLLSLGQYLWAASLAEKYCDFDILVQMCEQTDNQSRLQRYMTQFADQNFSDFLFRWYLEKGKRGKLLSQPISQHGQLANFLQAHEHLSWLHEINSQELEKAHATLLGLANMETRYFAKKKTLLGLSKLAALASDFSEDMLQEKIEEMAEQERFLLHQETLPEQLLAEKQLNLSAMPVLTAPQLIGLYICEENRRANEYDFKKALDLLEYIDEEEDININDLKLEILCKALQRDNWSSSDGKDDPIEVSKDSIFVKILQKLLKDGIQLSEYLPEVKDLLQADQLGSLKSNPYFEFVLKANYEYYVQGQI
# Chain of UniProt Q13330 (Q13330 whole entry, looked up): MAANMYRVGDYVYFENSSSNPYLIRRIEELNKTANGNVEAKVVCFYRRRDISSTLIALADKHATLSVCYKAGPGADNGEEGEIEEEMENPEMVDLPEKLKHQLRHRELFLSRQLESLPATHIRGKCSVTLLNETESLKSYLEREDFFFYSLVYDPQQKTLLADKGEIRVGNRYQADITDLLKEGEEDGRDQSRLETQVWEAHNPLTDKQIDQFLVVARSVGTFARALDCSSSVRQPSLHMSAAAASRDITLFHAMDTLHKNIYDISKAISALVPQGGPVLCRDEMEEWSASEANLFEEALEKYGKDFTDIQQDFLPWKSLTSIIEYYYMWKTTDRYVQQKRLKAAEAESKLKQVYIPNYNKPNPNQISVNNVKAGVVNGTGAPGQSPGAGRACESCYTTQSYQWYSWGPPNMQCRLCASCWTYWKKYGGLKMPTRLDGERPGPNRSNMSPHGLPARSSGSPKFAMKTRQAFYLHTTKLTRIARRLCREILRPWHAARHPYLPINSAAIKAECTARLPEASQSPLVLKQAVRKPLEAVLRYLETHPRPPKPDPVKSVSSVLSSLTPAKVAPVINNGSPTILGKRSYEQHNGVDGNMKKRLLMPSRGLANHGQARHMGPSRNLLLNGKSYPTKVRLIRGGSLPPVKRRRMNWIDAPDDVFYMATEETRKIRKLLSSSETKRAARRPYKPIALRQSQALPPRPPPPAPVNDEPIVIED
# Chain of UniProt Q9ULX3 (Q9ULX3 whole entry, looked up): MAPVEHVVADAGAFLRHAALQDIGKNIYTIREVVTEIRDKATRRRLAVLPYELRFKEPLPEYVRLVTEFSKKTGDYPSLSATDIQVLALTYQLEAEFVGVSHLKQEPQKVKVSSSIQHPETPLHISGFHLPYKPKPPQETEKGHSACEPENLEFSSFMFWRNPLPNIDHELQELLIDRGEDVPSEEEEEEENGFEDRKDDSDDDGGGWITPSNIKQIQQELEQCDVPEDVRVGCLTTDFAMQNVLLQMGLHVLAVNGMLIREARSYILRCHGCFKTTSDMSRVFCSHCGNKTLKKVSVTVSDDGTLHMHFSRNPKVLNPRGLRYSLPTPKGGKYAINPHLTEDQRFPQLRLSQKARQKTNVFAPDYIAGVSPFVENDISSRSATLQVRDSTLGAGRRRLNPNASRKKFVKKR
# Chain of UniProt Q5VZE5 (Q5VZE5 whole entry, looked up): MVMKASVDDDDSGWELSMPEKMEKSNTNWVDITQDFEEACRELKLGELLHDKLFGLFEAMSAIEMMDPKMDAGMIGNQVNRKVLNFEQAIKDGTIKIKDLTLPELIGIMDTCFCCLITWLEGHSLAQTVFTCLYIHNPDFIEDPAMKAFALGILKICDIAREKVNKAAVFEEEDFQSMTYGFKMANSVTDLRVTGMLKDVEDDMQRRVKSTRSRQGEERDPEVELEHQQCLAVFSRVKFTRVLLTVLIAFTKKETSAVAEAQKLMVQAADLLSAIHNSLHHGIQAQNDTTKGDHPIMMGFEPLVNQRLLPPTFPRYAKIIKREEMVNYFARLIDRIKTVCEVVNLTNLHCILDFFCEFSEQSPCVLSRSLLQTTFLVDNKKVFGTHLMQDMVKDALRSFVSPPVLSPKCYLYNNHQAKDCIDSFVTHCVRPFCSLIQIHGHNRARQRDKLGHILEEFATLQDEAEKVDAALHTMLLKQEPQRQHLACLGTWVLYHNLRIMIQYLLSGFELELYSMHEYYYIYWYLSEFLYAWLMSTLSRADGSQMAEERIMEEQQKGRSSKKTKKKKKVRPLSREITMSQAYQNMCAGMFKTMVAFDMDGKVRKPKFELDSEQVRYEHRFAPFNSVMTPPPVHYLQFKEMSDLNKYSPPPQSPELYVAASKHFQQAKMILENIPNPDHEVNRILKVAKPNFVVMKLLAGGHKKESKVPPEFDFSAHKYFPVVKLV
# Chain of UniProt Q9UFN0 (Q9UFN0 whole entry, looked up): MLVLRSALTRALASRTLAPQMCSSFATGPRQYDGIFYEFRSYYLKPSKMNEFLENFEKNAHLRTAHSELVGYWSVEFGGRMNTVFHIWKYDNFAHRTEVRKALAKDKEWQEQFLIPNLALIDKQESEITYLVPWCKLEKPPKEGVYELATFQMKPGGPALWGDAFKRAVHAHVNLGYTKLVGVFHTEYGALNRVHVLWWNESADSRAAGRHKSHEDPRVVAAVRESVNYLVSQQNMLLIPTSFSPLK
# Chain of UniProt Q96IY1 (Q96IY1 whole entry, looked up): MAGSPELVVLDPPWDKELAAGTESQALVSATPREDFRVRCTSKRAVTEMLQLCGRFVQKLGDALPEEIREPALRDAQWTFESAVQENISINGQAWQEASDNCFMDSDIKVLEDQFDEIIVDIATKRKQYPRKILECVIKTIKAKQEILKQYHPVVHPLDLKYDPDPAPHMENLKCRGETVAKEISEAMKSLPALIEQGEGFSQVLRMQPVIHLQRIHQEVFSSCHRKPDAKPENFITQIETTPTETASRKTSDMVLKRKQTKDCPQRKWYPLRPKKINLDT
# Chain of UniProt Q9UDX5 (Q9UDX5 whole entry, looked up): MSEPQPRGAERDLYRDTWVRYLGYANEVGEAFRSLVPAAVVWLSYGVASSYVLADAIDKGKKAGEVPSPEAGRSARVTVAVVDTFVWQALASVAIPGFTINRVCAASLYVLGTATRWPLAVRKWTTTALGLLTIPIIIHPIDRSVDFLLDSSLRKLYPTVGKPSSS
# Chain of UniProt P04181 (P04181 whole entry, looked up): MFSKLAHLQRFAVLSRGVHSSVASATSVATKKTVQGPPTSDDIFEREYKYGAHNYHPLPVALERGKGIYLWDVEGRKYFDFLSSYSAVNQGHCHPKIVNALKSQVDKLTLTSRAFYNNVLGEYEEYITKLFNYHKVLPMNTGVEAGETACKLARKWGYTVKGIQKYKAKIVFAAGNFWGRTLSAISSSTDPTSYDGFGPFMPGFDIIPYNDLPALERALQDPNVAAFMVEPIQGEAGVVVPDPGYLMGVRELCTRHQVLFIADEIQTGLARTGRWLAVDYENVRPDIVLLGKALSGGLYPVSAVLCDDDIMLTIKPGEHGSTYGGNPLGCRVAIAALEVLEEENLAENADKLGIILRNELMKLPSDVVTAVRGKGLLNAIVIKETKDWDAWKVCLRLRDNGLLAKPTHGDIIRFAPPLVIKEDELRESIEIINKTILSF
row,Target,log2 fold change
1,NSL1 (UniProt Q96IY1),0.047
2,NOB1 (UniProt Q9ULX3),-0.102
3,OAT (UniProt P04181),0.014
4,NEK7 (UniProt Q8TDX7),0.041
5,MTFP1 (UniProt Q9UDX5),0.041
6,NIPSNAP3A (UniProt Q9UFN0),-0.213
7,NAA35 (UniProt Q5VZE5),-0.035
8,NCAPD2 (UniProt Q15021),-0.055
9,NUP133 (UniProt Q8WUM0),0.04
10,MSI2 (UniProt Q96DH6),0.002
11,OGFR (UniProt Q9NZT2),-0.039
12,MTA1 (UniProt Q13330),-0.061
